Results reported in the supplement of paper PMC3334620.
Whole data set: some 33,000 sequences, median “E-score (-0.5 to 0.5)” near -0.053, cut for the highest 2% near 0.37. What follows is part of a selection rich in the highest values, with near analogues and random picks from the rest.

target: Hap1 (UniProt P0CE41); experiment: PBM E-score (8-mer binding enrichment) (E-score (-0.5 to 0.5)); higher = stronger / more preferred TF binding; conditions: protein concentration: 200 nM; construct: GST-DNA-binding domain
Outline: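 Universal all-10-mer Agilent arrays, fresh or stripped once, were converted to double-stranded form by primer extension. GST-tagged yeast transcription factors from PURExpress in vitro transcription/translation, full-length or DNA-binding domain only, were applied at about 100-200 nM and detected with fluorescent anti-GST. After masliner normalisation, the Universal PBM Analysis Suite scored each ungapped eight-base word together with its reverse complement by E-score.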

Chain of UniProt P0CE41 (P0CE41 whole entry, the tested form may be a part): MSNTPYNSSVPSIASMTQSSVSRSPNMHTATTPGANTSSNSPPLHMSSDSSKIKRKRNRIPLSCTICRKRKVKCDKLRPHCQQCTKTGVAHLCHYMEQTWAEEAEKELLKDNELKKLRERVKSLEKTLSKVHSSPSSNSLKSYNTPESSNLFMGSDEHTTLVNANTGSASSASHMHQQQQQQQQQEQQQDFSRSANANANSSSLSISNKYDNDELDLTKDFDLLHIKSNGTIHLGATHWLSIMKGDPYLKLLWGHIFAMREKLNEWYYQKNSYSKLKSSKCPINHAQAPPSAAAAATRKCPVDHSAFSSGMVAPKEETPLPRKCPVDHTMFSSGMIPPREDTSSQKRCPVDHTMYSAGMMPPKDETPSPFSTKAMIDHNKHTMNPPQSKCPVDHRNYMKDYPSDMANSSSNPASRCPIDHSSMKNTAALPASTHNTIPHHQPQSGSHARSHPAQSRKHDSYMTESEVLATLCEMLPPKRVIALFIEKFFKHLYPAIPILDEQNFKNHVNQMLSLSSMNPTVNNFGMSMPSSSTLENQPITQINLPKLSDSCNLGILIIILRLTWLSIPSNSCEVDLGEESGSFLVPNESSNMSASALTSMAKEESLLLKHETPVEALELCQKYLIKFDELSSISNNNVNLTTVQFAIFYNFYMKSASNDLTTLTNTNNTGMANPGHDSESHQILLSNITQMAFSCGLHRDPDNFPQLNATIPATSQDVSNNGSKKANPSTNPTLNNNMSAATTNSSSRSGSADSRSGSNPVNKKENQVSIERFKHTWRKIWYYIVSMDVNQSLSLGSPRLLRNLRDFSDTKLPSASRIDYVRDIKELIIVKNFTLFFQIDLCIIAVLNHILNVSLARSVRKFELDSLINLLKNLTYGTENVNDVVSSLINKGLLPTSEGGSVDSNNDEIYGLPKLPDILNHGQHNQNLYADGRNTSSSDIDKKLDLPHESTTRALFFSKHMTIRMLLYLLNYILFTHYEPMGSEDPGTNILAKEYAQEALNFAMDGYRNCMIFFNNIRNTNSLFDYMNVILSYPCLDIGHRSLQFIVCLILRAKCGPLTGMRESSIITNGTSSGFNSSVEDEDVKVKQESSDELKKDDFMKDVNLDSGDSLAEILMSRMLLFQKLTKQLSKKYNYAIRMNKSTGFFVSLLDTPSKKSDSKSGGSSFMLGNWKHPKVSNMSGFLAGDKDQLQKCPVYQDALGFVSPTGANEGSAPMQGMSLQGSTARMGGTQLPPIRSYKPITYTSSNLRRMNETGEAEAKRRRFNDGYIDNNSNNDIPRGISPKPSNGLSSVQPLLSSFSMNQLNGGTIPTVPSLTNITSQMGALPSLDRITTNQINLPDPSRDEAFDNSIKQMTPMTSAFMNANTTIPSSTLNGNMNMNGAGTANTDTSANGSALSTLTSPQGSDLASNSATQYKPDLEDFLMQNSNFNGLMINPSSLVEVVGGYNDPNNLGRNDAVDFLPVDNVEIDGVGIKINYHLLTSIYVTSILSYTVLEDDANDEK

| Sequence | PBM E-score |
| --- | --- |
| ACGATTTC | 0.0291 |
| GGGCCGGA | 0.355 |
| GGCCGAAA | 0.405 |
| ATCTCGGA | 0.385 |
| CCGGCCGC | 0.299 |
| AGTCCATC | -0.027 |
| ACCGGAGT | 0.4 |
| CGTGGTCC | -0.0363 |
| CTGCCGGA | 0.286 |
| ACCAGAGT | -0.222 |
| AAAGTCCT | 0.157 |
| ACCGAGCG | 0.384 |
| ATCCGTTG | 0.301 |
| CACCATCG | -0.192 |
| AGGGGATA | -0.167 |
| TCGACCCA | -0.221 |
| GACCGACA | 0.359 |
| CGGCCGGA | 0.436 |
| AAATCCAC | 0.0573 |
| GGGGTTAC | 0.218 |
| GAACCGTA | 0.0759 |
| CTTTCGAC | -0.0279 |
| AGATCGGG | 0.153 |
| GGCCGACA | 0.383 |
| GGTCCCGA | 0.231 |

| Sequence | PBM E-score |
| --- | --- |
| ATTACCGC | 0.274 |
| AGCTCGGG | 0.363 |
| ACCCGGTC | 0.222 |
| AGTACCCG | 0.1 |
| AGGCCGAG | 0.303 |
| ATCGGCGA | 0.357 |
| AGTCCGTA | 0.269 |
| GTACGGAC | 0.26 |
| GGCGAACC | 0.0857 |
| CCGGAGAG | 0.354 |
| TAGCACCA | -0.14 |
| AGGTCCTG | -0.0186 |
| CGGACGAA | 0.431 |
| ACGGATTA | 0.142 |
| GGGACATA | 0.0939 |
| ACCTTGAG | -0.113 |
| GGGATAGA | -0.0284 |
| GTTCCGAA | 0.331 |
| GAACCGGC | 0.239 |
| TTCGGAAA | 0.389 |
| AGATCCGC | 0.263 |
| ACGGACTA | 0.237 |
| GATGAGCA | -0.0729 |
| GCTTCATA | -0.0731 |
| AATGCCGT | 0.334 |

| Sequence | PBM E-score |
| --- | --- |
| CGGCCGAG | 0.449 |
| GCCCGAAA | 0.342 |
| ACGCCTAC | -0.0649 |
| CTCCGTAA | 0.296 |
| CGGACCAA | 0.383 |
| CGTGAGAC | 0.00208 |
| ATCTCCGG | 0.483 |
| ACTTATCA | -0.148 |
| AAGACCGT | 0.0453 |
| TGCGGTAA | 0.042 |
| GCCGGGAA | 0.326 |
| AAAGCCGT | 0.322 |
| ATACCGGC | 0.398 |
| GTAGCCAC | -0.194 |
| GCGCCCGA | 0.353 |
| AGCCAGCA | -0.268 |
| CTATCCGA | 0.113 |
| TACCGAAA | 0.188 |
| CACCACAA | -0.117 |
| AGGCGTAT | -0.311 |
| ATCCGCAT | 0.289 |
| GACCGACC | 0.266 |
| CTTCGAGA | -0.234 |
| CGGATCCA | 0.318 |
| GCTCAGTA | -0.239 |

| Sequence | PBM E-score |
| --- | --- |
| TTAGAAAA | -0.0981 |
| AGAGCGGA | 0.13 |
| CTGACTTC | -0.0182 |
| CACAGCTG | -0.194 |
| CCGGCAAC | 0.373 |
| GTATCGAA | -0.152 |
| GATATATC | 0.373 |
| CCCCGGGA | 0.348 |
| AAGCCGAT | 0.399 |
| AGCTTGCC | -0.108 |
| AAAGAAGA | -0.0993 |
| GCCAAGTA | -0.218 |
| CTGCTGGA | -0.231 |
| ACTGTACG | -0.167 |
| CGGAACTA | 0.436 |
| AACCGGAT | 0.286 |
| CGCCCGAG | 0.396 |
| GATTCGGA | 0.299 |
| GGGCACAA | -0.0367 |
| CTTAGGAC | -0.283 |
| ATCCCGGG | 0.376 |
| ATAGCCGC | 0.232 |
| AACCGGAC | 0.369 |
| ATACCGTG | 0.0634 |
| CGGAGCGA | 0.331 |

| Sequence | PBM E-score |
| --- | --- |
| CCCACCGG | 0.374 |
| AAATCCCT | -0.166 |
| ATTGCCGC | 0.0752 |
| GGGTCCGA | 0.38 |
| TCACGCGA | -0.0375 |
| CCGGAGGC | 0.286 |
| ATGAAGCG | -0.208 |
| CTAACGTC | 0.00466 |
| ACGACGGA | 0.199 |
| AGCTCCCG | 0.0669 |
| ATTATCGG | 0.432 |
| CGTGTACC | 0.11 |
| ACGGATAT | 0.43 |
| CAGCTACA | -0.156 |
| GGGGTATA | 0.103 |
| GTACTTCA | 0.032 |
| TGCCGAAA | 0.303 |
| CTTCGGAC | 0.406 |
| GTTTTAGA | 0.00012 |
| GGACCCAA | 0.124 |
| CGATATAA | 0.308 |
| TCCGAGAA | 0.381 |
| TGAGTTAA | -0.188 |
| CCCGGAAG | 0.358 |
| AGGACATA | -0.187 |

| Sequence | PBM E-score |
| --- | --- |
| AGCAATAC | -0.0164 |
| CAGACCGA | 0.278 |
| GAATCGGA | 0.366 |
| GTATCGGA | 0.415 |
| CCCGTCCG | 0.314 |
| AATCCGGA | 0.433 |
| ACGATATC | 0.0796 |
| CGATTCAA | -0.0364 |
| ACAGTACA | -0.00621 |
| AGACCGAC | 0.346 |
| ACATTGAC | -0.114 |
| AGCCCCGA | 0.333 |
| ACCACTTA | -0.00971 |
| ATATCCGA | 0.463 |
| ACATTTAA | -0.0555 |
| CCGGACTC | 0.361 |
| ATACCCCC | 0.283 |
| ACCGGAAG | 0.333 |
| ATCCGGAA | 0.396 |
| GGGAGCAA | 0.0117 |
| AGCGGAGG | 0.158 |
| TCCAAGGA | 0.0272 |
| CGGCGCAC | 0.259 |
| AAAATCCG | 0.437 |
| GGCGGTAC | 0.0136 |

| Sequence | PBM E-score |
| --- | --- |
| GTCGATAA | -0.0382 |
| AGCCAAGA | -0.26 |
| ACATCCGA | 0.382 |
| ACTGGTAG | -0.206 |
| TAGATAGA | -0.111 |
| TACCGGGA | 0.387 |
| GGGTAATA | -0.00588 |
| CGGTAATC | 0.327 |
| AAAGAATT | -0.0164 |
| TGAATTAA | -0.0149 |
| AAGCCGGC | 0.399 |
| CCGGGAGA | 0.29 |
| CCGGATAG | 0.316 |
| AGGATTTA | 0.227 |
| TAGTAGCA | -0.123 |
| AGCCCCTG | -0.269 |
| CAGAGATA | -0.182 |
| AGGAGCTA | -0.192 |
| ATTTCGGG | 0.29 |
| AAACTAGC | -0.188 |
| CTTCTCCA | -0.301 |
| GTATCCGA | 0.304 |
| TACCGAGA | 0.209 |
| GCGGCAAC | 0.00981 |
| CAACTCCC | 0.0886 |
